NCOA1 inh: SRC1 coactivator transcriptional activity inhibitors, primary screen, cell-based, luminescence. Nuclear receptor coactivator 1 (Homo sapiens), Q15788. HEK293 GAL4-SRC1 luciferase reporter. inhibition, % at 3.6 µM. 0.12% of 360,000 active. AID 588354, 2011;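 active = inhibition above the campaign mean plus 3 SD, with each screening campaign given its own cutoff, cut at about 60% in these data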;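 note: 0% = DMSO treated cells and 100% = gossypol at 36 µM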
NR2F2 inh: NR2F2 transcriptional activity inhibitors, primary screen, cell-based, luciferase reporter, HEK293T, luminescence; inhibition, % at 8.6 µM; HEK293T NGFI-A luciferase reporter; 0.7% of 370,000 active;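 active = inhibition above a per-plate cutoff, mean inhibition of test wells between control levels plus 3 SD, cut at about 38% in these data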;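 note: cells cotransfected with COUP-TFII expression vector driving the NGFI-A reporter; 0% = median of COUP-TF2 test wells and 100% = reporter-only cells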
Target sequence (P24468 whole entry, looked up): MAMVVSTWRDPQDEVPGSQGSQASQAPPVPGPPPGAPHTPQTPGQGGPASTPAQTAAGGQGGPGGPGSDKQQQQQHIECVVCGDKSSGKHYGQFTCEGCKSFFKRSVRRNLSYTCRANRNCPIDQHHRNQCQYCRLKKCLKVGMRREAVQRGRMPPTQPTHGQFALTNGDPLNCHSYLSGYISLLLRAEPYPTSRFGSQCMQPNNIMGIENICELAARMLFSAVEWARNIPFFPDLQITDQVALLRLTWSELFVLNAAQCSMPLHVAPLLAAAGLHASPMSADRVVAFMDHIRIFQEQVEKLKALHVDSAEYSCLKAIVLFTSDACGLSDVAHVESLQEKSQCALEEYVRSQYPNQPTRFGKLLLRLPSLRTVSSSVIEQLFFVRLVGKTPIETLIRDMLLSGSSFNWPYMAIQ
SRC3 inh: SRC3 coactivator transcriptional activity inhibitors, primary screen, cell-based, luminescence | 0.17% of 360,000 active | HEK293 GAL4-SRC3 luciferase reporter | Nuclear receptor coactivator 3 (Homo sapiens), Q9Y6Q9 | AID 588352, 2011 | inhibition, % at 3.6 µM;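 active = inhibition above a per-campaign cutoff, the mean of all compounds plus 3 SD, cut at about 60% in these data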;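 note: 0% = DMSO-treated cells and 100% = gossypol-treated cells at 36 µM; higher means less SRC3-driven luciferase light from the GAL4 reporter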
GalR3 antagonist: GalR3 antagonists in HEK293 cells, primary screen, cell-based, fluorescence readout; Galanin receptor type 3 (Homo sapiens), O60755; HEK293 GalR3-CNG cAMP membrane potential fluorescence; galR3 body fused to GalR1 C-terminus; inhibition, % at 3 µM; 0.44% of 360,000 active; AID 651719, 2012;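 active = inhibition above the screen-wide average plus 3 SD, cut at about 13% in these data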;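 note: forskolin and galanin both at EC90 stimulate the cells; cAMP rise reported by CNG channel membrane potential dye signal; 0% = forskolin plus galanin with DMSO and 100% = forskolin alone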
Target sequence (O60755 1-299 limits assumed): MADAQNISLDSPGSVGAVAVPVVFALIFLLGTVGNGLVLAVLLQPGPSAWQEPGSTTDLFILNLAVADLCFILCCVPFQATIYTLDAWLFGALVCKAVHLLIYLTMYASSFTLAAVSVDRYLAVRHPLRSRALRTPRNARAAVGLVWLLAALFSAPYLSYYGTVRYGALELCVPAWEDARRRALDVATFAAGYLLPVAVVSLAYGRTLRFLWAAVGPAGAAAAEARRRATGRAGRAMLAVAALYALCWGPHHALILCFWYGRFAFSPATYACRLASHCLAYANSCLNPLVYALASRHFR
NR5A2 inv ag: LRH-1 (NR5A2) inverse agonists, primary screen, cell-based, luminescence, HEK293T, StAR-luciferase reporter; Nuclear receptor subfamily 5 group A member 2 (Homo sapiens), O00482; 0.13% of 360,000 active; inhibition, % at 3.6 µM; LRH-1 transfected, 24 h;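 active = inhibition above the mean inhibition of all tested compounds plus 3 SD, cut at about 73% in these data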;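 note: 0% = DMSO wells and 100% = reporter-only cells lacking LRH-1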
NCOA2 inhibitor: inhibition of GAL4-SRC2 driven luciferase reporter, primary screen, SRC2 inhibitor project, cell-based, luminescence; 0.17% of 370,000 active; HEK293 GAL4-SRC2 luciferase reporter; inhibition, % at 9 µM; Nuclear receptor coactivator 2 (Homo sapiens), Q15596;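 active = inhibition above the mean inhibition of all tested compounds plus 3 SD, set per campaign, cut at about 52% in these data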;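 note: 0% = DMSO treated cells and 100% = cells given Gossypol at 36 µM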
GalR3 conf: GalR3 antagonist hit confirmation, cell-based, fluorescence, triplicate; inhibition, % at 3 µM; AID 652245, 2013; HEK293 GalR3 CNG cAMP biosensor, membrane potential fluorescence; galR3 fused to GalR1 carboxy tail; challenged with forskolin and galanin at EC90; 59% of 1,600 active; shares compounds with GalR3 antagonist;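 active = inhibition above the primary screen's cutoff, the mean inhibition of all screened compounds plus 3 SD, cut at about 13% in these data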;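 note: 0% = forskolin plus galanin and 100% = forskolin alone with DMSO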
CNG parental: nonspecific cAMP agonists in parental HEK-CNG cells, counter-screen for GalR3 antagonist project, cell-based, fluorescence, high throughput. shares compounds with GalR3 antagonist. HEK293-CNG parental cells, cAMP membrane potential fluorescence; normalised: DMSO wells 0%, forskolin wells 100%. activation, % at 3 µM. 10% of 1,600 active. AID 652268, 2013; in the data active = activation above about 1.3%
VP16 Luc counter: Gal4-VP16 luciferase reporter inhibitors, counter-screen for COUP-TFII antagonist project, cell-based, luminescence, HEK293; shares compounds with NR2F2 inh; inhibition, % at 8.5 µM; 25% of 2,500 active; AID 687007, 2013; in the data active = inhibition above about 13%
COUP-TFII conf: NR2F2 transcriptional activity inhibitors, confirmation, cell-based, luciferase reporter, HEK293, triplicate; shares compounds with NR2F2 inh; 45% of 2,500 active; HEK293 NGFI-A luciferase reporter, luminescence; inhibition, % at 8.5 µM;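 active = mean inhibition over three repeats above a set limit taken from the earlier primary screen, cut at about 38% in these data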;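 note: 100% = cells given the luciferase reporter alone without the COUP-TF2 vector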
* = called active by the depositor; nt = not tested or not shown. Only some compounds are listed: those with a hit (about 1.1% of all), similar ones and a draw of the others.

SMILES	NCOA1 inh	NR2F2 inh	SRC3 inh	GalR3 antagonist	NR5A2 inv ag	NCOA2 inhibitor	GalR3 conf	CNG parental	VP16 Luc counter	COUP-TFII conf
CC(C)CN1C(=O)[C@@]2(CC(=O)N(C)C2c2ccccc2)c2cc(-n3cc(CCCC#N)nn3)ccc21 (some centres not stated)	nt	-4	nt	nt	nt	-5	nt	nt	nt	nt
CC(C)Oc1cccc(C(=O)C2CCCN(Cc3cnc(N4CCOCC4)s3)C2)c1 (configuration not stated)	-10	37*	10	40*	27	10	30*	0	-1	15
O=C(c1cc(COc2cccc(C(F)(F)F)c2)on1)N1CCC(c2ccccc2)CC1	-30	-9	1	0	-2	-5	nt	nt	nt	nt
CCOC(=O)c1c(C=O)c(C)n(Cc2ccc(Cl)cc2)c1C	2	3	21	-7	3	16	nt	nt	nt	nt
CCN1/C(=C/c2ccc3cc(C)ccc3[n+]2CC)Sc2ccccc21	65*	86*	55	38*	96*	-30	45*	12*	1	79*
C=CCCC(=O)N[C@H]1CC[C@@]23CCCN2C(=O)CCC[C@H]3[C@H]1CCC	nt	-22	nt	nt	nt	nt	nt	nt	nt	nt
CSc1ccc(CN2CCN(Cc3ccc([N+](=O)[O-])cc3)CC2)cc1	25	51*	21	84*	38	21	104*	0	3	46*
CC1(C)CC(NNCCC#N)=CC(=[N+]2CCCC2)C1	7	-7	4	-3	2	22	nt	nt	nt	nt
COc1ccc(-c2noc(CCCCC(=O)N3CCN(c4cc(C)ccc4C)CC3)n2)cc1	25	82*	21	97*	40	37	105*	-1	22*	65*
COc1ccc(CN(C)Cc2nc(Cc3cccc(F)c3)no2)c2cccnc12	19	60*	28	-2	32	23	nt	nt	-10	47*
CCC[C@H]1[C@@H](N(C)Cc2ccccc2)CC[C@@]23CCCN2C(=O)CCC[C@@H]13	nt	-18	nt	nt	nt	nt	nt	nt	nt	nt
Cc1cc(/C=C2/C(=O)NN(c3ccccc3)C2=O)c(C)n1-c1cccc(O)c1	22	41*	26	1	-27	-23	nt	nt	-62	39*
Cc1cc(NC(=O)c2ccccc2Cl)c(C(C)C)cc1O	9	-2	-5	-8	7	-8	nt	nt	nt	nt
O=C(CSc1nnc(Cn2nnc3ccccc32)o1)N(Cc1ccc(Cl)cc1)c1ccccc1	25	72*	34	97*	20	18	102*	0	4	67*
Cc1cc(C)c(CN2CCN(C(=O)Cn3cnc4c(OCc5ccccc5)ncnc43)CC2)c(C)c1	26	63*	25	98*	32	22	106*	-1	-5	64*
O=C(OCCN1C(=O)c2ccccc2C1=O)c1cc(S(=O)(=O)N2CCOCC2)ccc1Cl	3	5	4	6	-3	-23	nt	nt	nt	nt
CC(C)C[C@@H]1COc2cc(Br)ccc2S(=O)(=O)N1Cc1cn(Cc2ccco2)nn1	nt	5	nt	nt	nt	-25	nt	nt	nt	nt
COc1ccc(NS(=O)(=O)c2ccc(N3CCOCC3)c(N)c2)cc1	3	48*	16	84*	26	24	83*	0	-9	33
Cn1c(SCc2ccc(C(C)(C)C)cc2)nnc1-c1ccco1	nt	-17	nt	nt	nt	0	nt	nt	nt	nt
COc1cc(C(=O)NC2CCCCN(Cc3ccc(Cl)cc3)C2=O)cc(OC)c1OC (configuration not stated)	nt	11	nt	nt	nt	30	nt	nt	nt	nt
Cc1ccccc1NC(=O)N(C)[C@H]1C[C@H]2c3[nH]c4c(-c5ccccc5)cccc4c3CCN2C[C@H]1[C@H](C)O	nt	-9	nt	nt	nt	-8	nt	nt	nt	nt
C[C@@H]1Cc2cc(O)c(O)c(O)c2C(=O)O1	nt	13	nt	nt	nt	1	nt	nt	nt	nt
O=C(Nc1ccc2c(c1)OCCO2)C(c1cc2ccccc2o1)N1CCN(c2ccc(C(F)(F)F)cn2)CC1 (configuration not stated)	41	25	39	2	45	22	nt	nt	nt	nt
Cc1cccc(Cn2cc(CN3CC(N(C)CCCOC(=O)c4cc(C)cc(C)c4)CS3(=O)=O)nn2)c1 (configuration not stated)	nt	33	nt	nt	nt	1	nt	nt	nt	nt
OCCC1CN(Cc2cnc(-c3ccc(Cl)cc3)nc2)CCN1C1CCCCC1 (configuration not stated)	9	37*	10	83*	8	6	13*	0	-26	0
SMILES	NCOA1 inh	NR2F2 inh	SRC3 inh	GalR3 antagonist	NR5A2 inv ag	NCOA2 inhibitor	GalR3 conf	CNG parental	VP16 Luc counter	COUP-TFII conf
CN(C)C(CNC(=O)c1ccc(Cl)c(S(=O)(=O)N2CCCCCC2)c1)c1ccccc1 (configuration not stated)	11	63*	19	71*	29	9	88*	1.3*	-1	35
COc1ccc(OC)c(CCNC(=O)Cn2nc(C)c3c(C)n(-c4ccc(C)cc4)nc3c2=O)c1	23	67*	30	33*	52	7	98*	0	5	73*
COc1ccc(Cn2c(NC(=O)c3ccccc3)nc(Cc3ccccc3)c2-c2ccccc2)cc1	nt	-18	nt	nt	nt	-27	nt	nt	nt	nt
Clc1ccc(Nc2ncnc3ccc(Br)cc23)cc1	31	33	40	-4	4	48	nt	nt	nt	nt
O=C(OCc1cn(Cc2c(F)cccc2F)nn1)N1CCCC1	nt	-7	nt	nt	nt	12	nt	nt	nt	nt
COC(=O)[C@]12C[C@H](CC(=O)N3CCOCC3)C(=O)N(Cc3cccc4ccccc34)C1=C[C@H](C(C)C)O[C@@H]2C1CC1	nt	-15	nt	nt	nt	1	nt	nt	nt	nt
